IL1B cytotox: toxic to HUVEC cells under IL-1B stimulation | actives 0.41% (n = 94,000) | cell count reduction, % at 2 µM | HUVEC cell count loss, Hoechst imaging, IL-1B stimulated | AID 845;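 active = cell count reduction more than 3 SD above the screen-wide mean, cut at about 70% in these data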;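 note: normalized per plate to untreated control cells as the no-loss baseline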
VCAM1 TNFa inh: reduces TNF alpha induced VCAM1 expression in HUVEC | inhibition, % at 2 µM | actives 0.48% (n = 95,000) | AID 802 | HUVEC TNFa-induced VCAM-1 immunofluorescence, high-content imaging;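 active = inhibition above the batch mean plus 3 SD, with images confirmed as a hit by eye, cut at about 37% in these data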;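 note: 0% = TNF-stimulated DMSO wells and 100% = unstimulated control wells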
IL1B NFkB inh: blocks IL-1B driven NFkB nuclear translocation in HUVEC cells. AID 796. inhibition, % at 2 µM. HUVEC IL-1B NFkB p65 nuclear translocation imaging. actives 0.43% (n = 94,000);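 active = inhibition above about 30% together with a positive call from visual inspection of the well image, limit read from the data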;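 note: nuclear over cytoplasmic p65 intensity ratio measured by imaging; 0% = IL-1B stimulated DMSO wells and 100% = unstimulated DMSO wells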
HUVEC tox TNFa: toxic to HUVEC cells under TNF alpha stimulation; HUVEC TNFalpha-stimulated, Hoechst cell count, imaging; cell count reduction, % at 2 µM; actives 0.17% (n = 93,000);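 active = cell count reduction exceeding the screen mean by over 5 SD, scaled to untreated wells per plate, cut at about 78% in these data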;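 note: cells counted after 24 h of TNF alpha exposure following the 1 h pretreatment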
NFkB transloc pot: enhances IL-1B driven NFkB nuclear translocation; activation, % at 2 µM; HUVEC IL-1B NFkB p65 nuclear translocation imaging; actives 0.3% (n = 94,000);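 active = activation above 40%, about the mean plus 3 SD, also judged a hit on visual image review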;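 note: percent activation is computed from the nuclear over cytoplasmic p65 intensity ratio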
The depositor's hits bear a star. Shown are actives, neighbours in structure and some others; about 1.5% of the full set was active somewhere.

How did CCOC(=O)C1=C(C)N(C)C(C)=C(C(=O)OCC)C1c1ccccc1 do in these assays?
IL1B cytotox: -16; VCAM1 TNFa inh: 14; IL1B NFkB inh: -9; HUVEC tox TNFa: -21; NFkB transloc pot: 9

Results for Cn1c(NCc2cccs2)nc2ccccc21 ?
IL1B cytotox: -14; VCAM1 TNFa inh: 5; IL1B NFkB inh: 0; HUVEC tox TNFa: -21; NFkB transloc pot: 0

Results for CCn1c2ccccc2c2cc(NC(=O)COc3ccc(OC)cc3)ccc21 ?
IL1B cytotox: -16; VCAM1 TNFa inh: 2; IL1B NFkB inh: 10; HUVEC tox TNFa: -2; NFkB transloc pot: -10

What do the screens show for `O=C(NNS(=O)(=O)c1ccc(Br)cc1)c1ccncc1`?
IL1B cytotox: 7; VCAM1 TNFa inh: -20; IL1B NFkB inh: 35*; HUVEC tox TNFa: -5; NFkB transloc pot: -35

How did Cc1ccc(C)c(Cn2nnc3c(=O)[nH]c(C4CCCN(C(=O)CC(C)C)C4)nc32)c1 (stereo not drawn) do in these assays?
IL1B cytotox: 7; VCAM1 TNFa inh: 0; IL1B NFkB inh: -8; HUVEC tox TNFa: -9; NFkB transloc pot: 8

What do the screens show for `O=C(NCc1ccco1)C1CCN(C(=O)c2cc3sccc3n2Cc2ccc(F)cc2)CC1`?
IL1B cytotox: 89*; VCAM1 TNFa inh: 16; IL1B NFkB inh: 3; HUVEC tox TNFa: -13; NFkB transloc pot: -3

How did COc1ccc(-c2nc(-c3ccc(NC(=O)c4ccc(Br)o4)cc3)no2)cc1OC do in these assays?
IL1B cytotox: 24; VCAM1 TNFa inh: 76*; IL1B NFkB inh: 3; HUVEC tox TNFa: 39; NFkB transloc pot: -3

Results for Cc1cc(C)n(-c2nc3ccccc3nc2N2CCCC2)n1 ?
IL1B cytotox: 80*; VCAM1 TNFa inh: 4; IL1B NFkB inh: -6; HUVEC tox TNFa: 0; NFkB transloc pot: 6

What do the screens show for `CCCCc1nc(NCC2CCCO2)c(C#N)c2c1COC(C)(C)C2` (stereo not drawn)?
IL1B cytotox: 84*; VCAM1 TNFa inh: 30; IL1B NFkB inh: 12; HUVEC tox TNFa: -3; NFkB transloc pot: -11

Results for CCOc1ccc(OCC)c(NS(=O)(=O)c2ccc3c(c2)CCN3C(=O)C2CCC2)c1 ?
IL1B cytotox: 24; VCAM1 TNFa inh: 4; IL1B NFkB inh: 8; HUVEC tox TNFa: -15; NFkB transloc pot: -8

What do the screens show for `Cc1cc(C)n(-c2nc3ccccc3nc2N2CCN(C(=O)c3ccc(Cl)cc3)CC2)n1`?
IL1B cytotox: 8; VCAM1 TNFa inh: 92*; IL1B NFkB inh: 10; NFkB transloc pot: -9

How did Cn1c(C(=O)NCCN2CCOCC2)cc2sccc21 do in these assays?
IL1B cytotox: 0; VCAM1 TNFa inh: 64; IL1B NFkB inh: 8; HUVEC tox TNFa: 88*; NFkB transloc pot: -8

How did CCCc1cc(=O)[nH]c(SCC(=O)NC(=O)OCC)n1 do in these assays?
IL1B cytotox: -7; VCAM1 TNFa inh: 11; IL1B NFkB inh: 1; HUVEC tox TNFa: 5; NFkB transloc pot: -1

What do the screens show for `COc1cc(CNC2CCC(C)C2)cc(OC)c1` (stereo not drawn)?
IL1B cytotox: 89*; VCAM1 TNFa inh: -5; IL1B NFkB inh: -10; HUVEC tox TNFa: 14; NFkB transloc pot: 10

What do the screens show for `CCc1ccc(N2CC(C(=O)NCc3ccc4c(c3)OCO4)CC2=O)cc1` (stereo not drawn)?
IL1B cytotox: -6; VCAM1 TNFa inh: 8; IL1B NFkB inh: -4; HUVEC tox TNFa: -34; NFkB transloc pot: 4

Results for COc1ccc2c(c1)SC1=NCCS(=O)(=O)N12 ?
IL1B cytotox: 21; VCAM1 TNFa inh: 61; IL1B NFkB inh: 8; HUVEC tox TNFa: 80*; NFkB transloc pot: -8

How did COc1ccc(S(=O)(=O)Nc2nc3n(n2)C(c2ccc(Cl)cc2)CC(=O)N3)cc1 (stereo not drawn) do in these assays?
IL1B cytotox: -6; VCAM1 TNFa inh: 39*; IL1B NFkB inh: -15; HUVEC tox TNFa: 2; NFkB transloc pot: 15

Results for O=C(CSc1nnc(SCC(=O)NCc2ccc3c(c2)OCO3)s1)NCc1ccc2c(c1)OCO2 ?
IL1B cytotox: -1; VCAM1 TNFa inh: -21; IL1B NFkB inh: 1; HUVEC tox TNFa: -16; NFkB transloc pot: -1

How did COc1ccc(CN2CCCCC2C(=O)Nc2ccc(OC)c(OCC(C)C)c2)cc1OC (stereo not drawn) do in these assays?
IL1B cytotox: 2; VCAM1 TNFa inh: 97*; IL1B NFkB inh: 2; HUVEC tox TNFa: -10; NFkB transloc pot: -2

What do the screens show for `CC[n+]1c(/C=C2/C=C(C)CC(C)(C)C2)sc2ccc(OC)cc21`?
IL1B cytotox: 16; VCAM1 TNFa inh: 3; IL1B NFkB inh: -2; HUVEC tox TNFa: -23; NFkB transloc pot: 2

Results for CC(C)(C)Nc1nc(Oc2ccc(=O)n(-c3ccccc3)n2)nc(N2CCOCC2)n1 ?
IL1B cytotox: -40; VCAM1 TNFa inh: -10; IL1B NFkB inh: -8; HUVEC tox TNFa: -29; NFkB transloc pot: 10

Results for CC1Cc2ccccc2N1C(=O)CSc1nnc2n1C(C)(C)Cc1ccccc1-2 (stereo not drawn) ?
IL1B cytotox: 95*; IL1B NFkB inh: 98*; NFkB transloc pot: -98

What do the screens show for `CCOc1ccc(NC(=O)C2CCC(N3C(=O)C4CC=CCC4C3=O)CC2)cc1` (stereo not drawn)?
IL1B cytotox: -22; VCAM1 TNFa inh: 1; IL1B NFkB inh: 5; HUVEC tox TNFa: -28; NFkB transloc pot: -5

What do the screens show for `Cc1ccc2c(c1)N(CC(=O)Nc1ccc3c(c1)OCCO3)C(=O)CO2`?
IL1B cytotox: 91*; VCAM1 TNFa inh: 8; IL1B NFkB inh: 99*; HUVEC tox TNFa: -2; NFkB transloc pot: -99

What do the screens show for `Cc1cccc(N(C)S(=O)(=O)c2ccc3[nH]cc(C(=O)N4CCOCC4)c(=O)c3c2)c1`?
IL1B cytotox: 14; VCAM1 TNFa inh: 9; IL1B NFkB inh: 1; HUVEC tox TNFa: -14; NFkB transloc pot: -1

Results for COC(=O)C1C(=O)C2=C(CC1C)NC(=O)CC2c1ccccc1 (stereo not drawn) ?
IL1B cytotox: -7; VCAM1 TNFa inh: 3; IL1B NFkB inh: 16; HUVEC tox TNFa: -12; NFkB transloc pot: -16

Results for N#Cc1nc(-c2ccco2)oc1N1CCOCC1 ?
IL1B cytotox: -77; VCAM1 TNFa inh: 40*; IL1B NFkB inh: 16; HUVEC tox TNFa: -31; NFkB transloc pot: -16

What do the screens show for `O=C(CCl)Nc1cc(-c2ccccc2)nn1-c1ccccc1`?
IL1B cytotox: 88*; VCAM1 TNFa inh: 15; IL1B NFkB inh: -17; HUVEC tox TNFa: -2; NFkB transloc pot: 17

What do the screens show for `COc1cccc(-n2c(SCC(=O)N3c4ccccc4CC3C)nnc2-c2ccco2)c1` (stereo not drawn)?
IL1B cytotox: 12; VCAM1 TNFa inh: 6; IL1B NFkB inh: 3; HUVEC tox TNFa: -32; NFkB transloc pot: -3

What do the screens show for `O=C(NNC(=O)c1ccncc1)c1ccncc1`?
IL1B cytotox: -6; VCAM1 TNFa inh: 1; IL1B NFkB inh: -31; HUVEC tox TNFa: -65; NFkB transloc pot: 31

What do the screens show for `O=C(NCCN1CCc2ccccc2C1)C1CCN(S(=O)(=O)N2CCCCC2)CC1`?
IL1B cytotox: 20; VCAM1 TNFa inh: 24; IL1B NFkB inh: 2; HUVEC tox TNFa: -26; NFkB transloc pot: -3

Results for O=C(CN(Cc1ccccc1C(F)(F)F)C(=O)CNC(=O)c1ccco1)NC1CCCC1 ?
IL1B cytotox: 8; VCAM1 TNFa inh: 6; IL1B NFkB inh: 9; HUVEC tox TNFa: 14; NFkB transloc pot: -9
